High-throughput results deposited in PubChem by National Center for Advancing Translational Sciences (NCATS).
ELG1 genotox: induces genotoxicity in HEK293T cells with luciferase-tagged ELG1 | 1.3% of 330,000 active | Potency, µM (doses to about 46 µM), most hits filed as activators | HEK293T ELG1-luciferase reporter, luminescence, 16 h; also: nearly all actives have a fitted effect of over 60% in size
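DMSO vehicle served as control against compound-treated ELG1-luciferase HEK293T cells; exposure lasted 16 hr at 37 °C and 5% CO2, followed by ONE-Glo luminescence detection after 30 min.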
Rab9 promoter act: activates the Rab9 promoter. Huh7 Rab9 promoter-luciferase reporter, luminescence, 24 h. Potency, µM (top dose mostly 9.22 µM), hits mostly activators. 2.8% of 320,000 active; also: nearly all actives have a fitted effect of over 60% in size
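Using Huh7 cells stably transfected with Rab9 promoter–luciferase, compounds were incubated 24 h at 37 °C, 5% CO2; luciferase luminescence was read 10 min after reagent addition.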
SMN2 splice up: SMN2 splice variant enhancement. HEK293 SMN2-luciferase splicing reporter, luminescence, 30-36 h. Potency, µM (highest dose often 46.1 µM), usual class: activators. 2.8% of 210,000 active; also: nearly all actives have a fitted effect of over 55% in size
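HEK293 cells carry an SMN2 […]–luciferase reporter in which exon 7 inclusion puts luciferase in frame. Cells were plated 10-12 h before compound addition, then incubated 30-36 h at 37C. ONE-Glo luminescence was read; sodium butyrate at 4.5 mM final served as control.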
NPC1 promoter act: activates the NPC1 promoter; Huh7 NPC1 promoter luciferase reporter, 24 h; Potency, µM (titrated, usually from 9.22 µM), most hits filed as activators; 2.4% of 320,000 active; AID 485313; also: nearly all actives have a fitted effect of over 60% in size
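Huh7 cells stably carrying NPC1 promoter–luciferase, plated in Opti-MEM with 10% FBS for 2 h, were exposed to compound in DMSO for 24 h at 37 °C; luciferase reagent was added for 10 min and luminescence read.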
ELG1 DNA repair: blocks ELG1-dependent DNA repair in HEK293T cells. HEK293T ELG1-luciferase reporter, luminescence, 16 h; DNA damage induced by 5-fluorouridine. Potency, µM (series often up to 46.1 µM), usual class: inhibitors. 2.3% of 330,000 active; also: nearly all actives have a fitted effect of over 55% in size
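Overnight (16 hr) co-exposure of 2,000 cells/well to 5-fluorouridine and compound at 37 °C preceded detection. Luciferase was quantified via ONE-Glo luminescence; loss of signal denotes inhibition.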
FLuc counter: counter-screen for miR-21 project: firefly luciferase inhibitors or activators; P08659; purified FLuc, Km substrates, luminescence inhibition; Potency, µM (top dose mostly 57.5 µM), actives largely listed as inhibitors; 6.9% of 360,000 active; also: nearly all actives have a fitted effect of over 55% in size
Target sequence (P08659 whole entry, looked up): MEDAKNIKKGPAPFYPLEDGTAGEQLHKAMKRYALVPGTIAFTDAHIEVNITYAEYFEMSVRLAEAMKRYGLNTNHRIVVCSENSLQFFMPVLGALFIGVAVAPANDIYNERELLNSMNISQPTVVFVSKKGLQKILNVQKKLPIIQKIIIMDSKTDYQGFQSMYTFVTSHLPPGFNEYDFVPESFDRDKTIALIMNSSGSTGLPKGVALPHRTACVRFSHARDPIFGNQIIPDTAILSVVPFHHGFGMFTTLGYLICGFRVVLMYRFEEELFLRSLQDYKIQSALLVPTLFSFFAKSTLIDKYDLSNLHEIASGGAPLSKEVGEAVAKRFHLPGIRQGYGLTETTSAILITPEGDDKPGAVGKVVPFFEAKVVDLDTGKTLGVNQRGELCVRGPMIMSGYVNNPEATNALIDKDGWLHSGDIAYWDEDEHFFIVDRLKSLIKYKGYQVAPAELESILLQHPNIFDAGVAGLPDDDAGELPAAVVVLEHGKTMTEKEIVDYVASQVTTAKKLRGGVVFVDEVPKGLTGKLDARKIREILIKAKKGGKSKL
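Purified P. pyralis luciferase, 10 nM final, with Km-level 10 uM D-luciferin and 10 uM ATP in 50 mM Tris acetate pH 7.5, 10 mM Mg acetate, 0.01% Tween-20, 0.05% BSA; 6-point qHTS titration about 60 µM downward; luminescence read.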
Hits are given with their value; i = inactive; ? = inconclusive; nt = no result given; [ ] = dose if it differs, or a comment. The list is not random: actives were taken first. Their share in the collection is about 9.4%. Calls follow the shape of the dose curve; as a rule, active = well fitted curve in the direction sought with a large enough effect; inconclusive = small, poorly fitted or top-dose-only effect, or another doubt; inactive = no such curve, though single readings can be large; an effect the other way counts as inactive or inconclusive.

SMILES	ELG1 genotox	Rab9 promoter act	SMN2 splice up	NPC1 promoter act	ELG1 DNA repair	FLuc counter
CCc1cc2c(-c3ccccc3)cc(=O)oc2c2c1OCN(Cc1ccc(F)cc1)C2	nt	nt	i	nt	nt	i
COc1ccc(-c2cc(C(=O)Nc3nc4c(C)cccc4s3)c3ccccc3n2)cc1OC	i	i	i	i	?	11µM
CCN(CC)CCN(C(=O)c1ccco1)c1nc2c(C)c(C)ccc2s1	nt	nt	nt	nt	nt	i
Cc1c(C)c2ccc(OCC(=O)Nc3nccs3)cc2oc1=O	1µM	0.5µM	nt	0.28µM	?	0.95µM
Cc1cc2c(cc1NC(=O)c1ccccc1C)n(C)c(=O)c(=O)n2C	nt	nt	nt	nt	nt	i
CCC(=O)OC1(C)C(=O)C=C2C=C(CCCNC(=O)OC(C)(C)C)OC=C2C1=O (stereo not drawn)	nt	nt	i	nt	nt	nt
CC1(C)CNC(=O)c2sc(N3CCCCC3)nc2C1	?	i	i	i	?	15µM
Cc1nn(C(=O)c2ccc(Br)cc2)c(C)c1S(=O)(=O)N1CCOCC1	nt	nt	nt	nt	nt	i
COc1ccc(/C=N/N2C(=O)CSC2=S)cc1	nt	nt	i	nt	nt	?
CN(CC(=O)Nc1cccc(F)c1)C(=O)CCCNC(=O)c1ccc(Cl)cc1	i	?	nt	?	?	12µM
CCOc1cccc(C(=O)N(Cc2ccc(CC)cc2)C2CCS(=O)(=O)C2)c1 (stereo not drawn)	nt	nt	i	nt	nt	i
O=C1/C(=C/c2cccc(O)c2)SC(=S)N1CC1CCCO1 (stereo not drawn)	i	i	nt	i	?	?
Cn1c(Sc2nc3ccccc3n2C)nc2ccccc21	i	i	i	i	?	i
O=C(NCCc1ccccc1)c1ccc(NCC2CCCO2)c([N+](=O)[O-])c1 (stereo not drawn)	?	?	10µM	?	?	?
Cc1[nH]c2ccc(C(=O)Nc3ccncc3)cc2c1C	i	i	nt	i	12µM	17µM
Cc1ccsc1/C=N/NC(=O)c1cc(-c2ccncc2)nc2ccccc12	i	i	i	i	?	i
C/C(=N\OCC(=O)Nc1ccccc1C(=O)O)c1cccs1	i	i	nt	i	i	21.3µM
CC(C)c1ccc(NC(=O)C2Cc3ccccc3N2C(=O)c2ccccc2)cc1 (stereo not drawn)	nt	nt	nt	nt	nt	i
CCCC(=O)Nc1nnc(-c2ccc3c(c2)OCO3)s1	?	?	nt	i	i	i
OC(COc1ccc2ccccc2c1Cl)CN1CCOCC1 (stereo not drawn)	?	?	?	?	?	17µM
O=C(c1cc(-c2ccc(Cl)cc2Cl)on1)N1CCOCC1	0.65µM	0.32µM	1.3µM	0.4µM	?	0.76µM
COCCn1c(C)cc(C(=O)COC(=O)c2ccc(Br)o2)c1C	4.11µM	?	i	3.16µM	?	1.9µM
Cc1ccc(C(=O)Nc2nccs2)cc1S(=O)(=O)N1CCCCC1	i	i	i	i	i	17µM
Cc1ccn2cc(-c3cccc(S(=O)(=O)N4CCCC4)c3)nc2c1	i	i	nt	i	i	12µM
Cc1nn(-c2ccccc2)c(N2CCCC2)c1/C=N/NC(=O)c1cc(-c2ccccn2)nc2ccccc12	i	i	i	i	8.2µM	i
SMILES	ELG1 genotox	Rab9 promoter act	SMN2 splice up	NPC1 promoter act	ELG1 DNA repair	FLuc counter
CCOC(=O)SC1=N/C(=C\c2ccc(N(C)C)cc2)C(=O)S1	i	i	i	i	?	9.5µM
CCC(=O)Nc1cccc(-c2ccc(N3CCCCC3)nn2)c1	2.31µM	0.447µM	nt	0.562µM	?	0.536µM
COc1cc(/C=N/n2cnnc2)ccc1OCc1ccccc1	i	i	i	i	i	i
O=C1c2cccc3cccc(c23)C(=O)N1CC1CCN(CC(O)COc2ccc3ccccc3c2)CC1 (stereo not drawn)	i	i	i	?	?	12µM
Cc1c(Cl)cccc1-n1nnc(-c2nc(-c3ccc4c(c3)OCO4)no2)c1C	nt	nt	nt	nt	nt	3.01µM
CCOC(=O)c1nnc(-c2ccc(C)cc2)nc1Sc1ccc(Cl)cc1	i	i	i	i	i	i
COc1ccc(-c2ccnc3nc(N4CCN(c5ccccc5)CC4)nn23)cc1	i	i	i	i	i	i
CC(=O)c1ccc(NC(=O)c2ccc(-c3nc(COc4ccc(C)cc4)c(C)o3)cc2)cc1	nt	nt	nt	nt	nt	i
CC(C)Cc1nn2c(=O)cc(COC(=O)c3ccc(NC(=O)C4CCCCC4)cc3)nc2s1	nt	nt	nt	nt	nt	i
Cc1cccc(NC(=O)c2ccc3ccccc3n2)c1C	?	?	12.6µM	?	?	0.849µM
Cc1ccccc1C(=O)N/N=C/c1ccsc1C	?	5.6µM	16µM	?	?	11µM
Cc1ccc(-n2c(=O)c3c(cnn3C)n(CC(=O)Nc3c(C)cccc3C)c2=O)cc1	nt	nt	i	nt	nt	i
CN1CCCN(S(=O)(=O)c2cccc(C(F)(F)F)c2)c2nc3ccccc3nc21	i	i	nt	i	i	nt
COc1cc(C2CC(=O)N(Cc3ccc(F)cc3)c3ccccc3S2)cc(OC)c1OC (stereo not drawn)	nt	nt	i	nt	nt	i
Cc1ccc(-c2cc(=O)c3ccccc3[nH]2)cc1	i	?	i	i	?	19µM
O=C(COC(=O)c1ccccc1F)Nc1ccc2c(c1)OCCO2	i	i	nt	i	i	0.48µM
C=CCn1c(SCC(=O)Nc2ccccc2C)nnc1-c1ccncc1	i	i	i	i	i	i
O=C(NC1CCCCC1)c1cc(-c2cccc(Cl)c2)on1	?	?	nt	?	?	i
Cc1ccc(C(=O)Nc2nc(C)c(C(=O)Nc3ccc4c(c3)CCC4)s2)cc1	18µM	i	5.6µM	i	?	15µM
O=C(Cn1c(SCCOc2ccc(Cl)cc2)nc2ccccc21)N1CCCCC1	nt	nt	nt	nt	nt	i
O=C(CSc1ccccc1C(=O)O)NC1CCCCCC1	i	i	nt	i	?	i
O=c1[nH]c(COc2ccc(Br)cc2Cl)nc2ccccc12	7.3µM	3.5µM	nt	3.2µM	?	1.9µM
CC(=O)Nc1ccc(S(=O)(=O)NCCc2csc3nc(-c4ccc(Cl)cc4)nn23)cc1	nt	nt	nt	nt	nt	i
CCCCC(=O)Nc1ccc2c(c1)nc(CCNC(=O)c1ccco1)n2C	i	i	nt	i	?	i
O=C(CSc1nnc(NC(=O)c2ccccc2F)s1)NCc1ccco1	16.4µM	3.98µM	nt	3.55µM	?	8.49µM
O=C(NC1CC1)c1sc2ccccc2c1Cl	?	?	nt	?	?	15µM
